In PubChem BioAssay (NCATS):
Inconclusive results are not listed. Calls of active or inactive are those of the source. Calls come from the whole dose curve; as a rule, active = well fitted curve in the direction sought with a large enough effect; inconclusive = small, poorly fitted or top-dose-only effect, or another doubt; inactive = no such curve, though single readings can be large; an effect the other way counts as inactive or inconclusive.

Key:
[1] = HEK293 18hr Apoptosis Induction qHTS against the NCATS CANVASS Library (AID 1347357); note: 0% is about no effect
How it was run: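 Caspase-3/7 luminescence (DEVD substrate, Caspase-Glo) after 18 h compound exposure of HEK293 cells, 500 cells/well; 11-point series; doxorubicin titration as control.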

[2] = HEK293 24hr Apoptosis Induction qHTS against the NCATS CANVASS Library (AID 1347359); note: 0% is about no effect
How it was run: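 HEK293 cells (500/well, DMEM + 10% FBS) were exposed to compounds in an 11-point series for 24 hours at 37 degrees C, then caspase-3/7 activity was read by Caspase-Glo DEVD luciferase luminescence after 15 min.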

[3] = HPAF-II 18hr Apoptosis Induction qHTS against the NCATS CANVASS Library (AID 1347360); note: 0% is about no effect
How it was run: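 Caspase-Glo 3/7 luminescence (DEVD substrate) after 15 min RT; HPAF-II, 500 cells/well, 18 h compound exposure at 37 degrees C, qHTS series; doxorubicin control 0.1nM - 4uM.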

[4] = HEK293 12hr Apoptosis Induction qHTS against the NCATS CANVASS Library (AID 1347361); note: 0% is about no effect
How it was run: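 500 HEK293 cells/well; cpds pin-transferred, 11-pt conc series; 12 h, 37 degrees C/5% CO2; Caspase-Glo 3/7 added, 15 min RT dark; luminescence.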

[5] = target: Luciferin 4-monooxygenase (Photinus pyralis) (UniProt P08659); test: Firefly luciferase counterscreen qHTS: Assay Interference Panel against the NCATS CANVASS Library (AID 1347363); note: series mostly up to about 57 µM; 0% is about no effect
How it was run: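 Purified P. pyralis luciferase was added to compounds (11-point series) preincubated 15 min at room temperature with substrate containing 0.013 mM D-luciferin and 0.013 mM ATP; luminescence was read after 5 min.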

[6] = KB-3-1 Cancer Cell Toxicity qHTS against the NCATS CANVASS Library (AID 1347366); note: nearly all actives have a fitted effect of over 75% in size; for activity change, negative = cytotoxicity: series mostly up to about 46 µM; % is set by controls: 0 for no effect and ±100 for the full control effect
How it was run: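 500 KB-3-1 cells/well; compounds pin-transferred, 11-pnt series; 72 hr, 37C/5% CO2; CellTiter-Glo, 10 min RT; luminescence read-out.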

[7] = MCF7 Cancer Cell Toxicity qHTS against the NCATS CANVASS Library (AID 1347369); for activity change, negative = cytotoxicity: series mostly up to about 46 µM; % is set by controls: 0 for no effect and ±100 for the full control effect
How it was run: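 Luminescent ATP signal (CellTiterGlo) served as the cytotoxicity read-out after MCF7 breast cancer cells had been incubated 72 hr at 37C with natural products in an 11-point titration.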

[8] = target: Nuclear receptor subfamily 1 group I member 3 (Homo sapiens) (UniProt Q14994); test: qHTS for Constitutive Androstane Receptor (CAR) Agonist screened against the NCATS CANVASS Library (AID 1347373);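 note: every well also contained 1.5 µM PK11195 alongside the test compound; 0% is about no effect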
How it was run: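 Luciferase read-out (ONE-Glo, 30 min RT) of CYP2B6-2.2kb promoter activity in double-stable HepG2-hCAR cells after 24hr compound exposure with 1.5uM PK11195 present; viability measured first by CellTiter-Fluor.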

[9] = 10-beta competent E. coli microbial cell viability qHTS against the NCATS CANVASS Library (AID 1347376); note: series mostly up to about 46 µM; 0% is about no effect
How it was run: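 Luminescence from BacTiter-Glo ATP detection served as the viability read-out; bacteria (0.2 OD) had been incubated overnight at 37C with pin-transferred compounds at 11 concentrations.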

[10] = DH5-alpha competent E. coli microbial cell viability qHTS against the NCATS CANVASS Library (AID 1347377); conditions: outcome: dose series up to 46.1 µM unless noted
How it was run: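 Luminescent ATP read-out (BacTiter-Glo, 20 min RT) after overnight 37C culture of DH5-alpha E. coli with compounds; daunomycin control at 0.2 nM–9.2 uM final.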

[11] = qHTS for Inflammasome Signaling Inhibitors: IL-1-beta AlphaLISA screen against the NCATS CANVASS Library (AID 1347379);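 note: human THP-1 cells primed with LPS then triggered with ATP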;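 for Potency: secreted IL-1B measured as AlphaLISA emission at 615 nm; potency is the fitted concentration of half-maximal effect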;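 for activity change, negative = inhibition: secreted IL-1B measured as AlphaLISA emission at 615 nm; % is set by controls: 0 for no effect and ±100 for the full control effect; lower signal means less IL-1B release which is the wanted effect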
How it was run: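 THP-1, 1 hr compound pre-incubation, then LPS 250 ng/mL + ATP 1.25 mM (final); 16 hr total with compound; IL-1B AlphaLISA, ex 680/em 615 nm; 11-point qHTS, up to 57.5 uM final.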

[12] = Inflammasome Signaling qHTS Counterscreen: IL-1-beta AlphaLISA counterscreen against the NCATS CANVASS Library (AID 1347381);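 note: cell-free check with purified IL-1β in medium and no THP-1 cells; series mostly up to about 57 µM; 0% is about no effect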
How it was run: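 Here, no cellular stimulation occurs; compounds in an 11-point series meet 4 pg purified IL-1-beta directly. Bead-based AlphaLISA detection follows (1 h acceptor/antibody, then 30 min donor, dark, room temperature), with excitation at 680 nm.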

[13] = SW1088 Cancer Cell Toxicity qHTS against the NCATS CANVASS Library (AID 1347350); note: nearly all actives have a fitted effect of over 75% in size; note: potency is the fitted concentration of half-maximal effect
How it was run: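 Per well, 1000 cells; exposure 72 h with compound at 11 final concentrations; readout CellTiter-Glo luminescence.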

[14] = HPAF-II 12hr Apoptosis Induction qHTS against the NCATS CANVASS Library (AID 1347358); note: 0% is about no effect
How it was run: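 Caspase-Glo 3/7 luminescence (DEVD substrate) reports caspase activity in HPAF-II cells after 12 h compound treatment at 37 degrees C. Compounds were tested in an 11-point series. Doxorubicin served as control.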

[15] = G06 Cancer Cell Toxicity qHTS against the NCATS CANVASS Library (AID 1347368); note: nearly all actives have a fitted effect of over 60% in size; note: potency is the fitted concentration of half-maximal effect
How it was run: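 ATP luminescence (CellTiterGlo) readout of cytotoxicity. Canine G06 glioma cells, 500/well, 72 hr incubation at 37C with compounds; bortezomib titration served as control.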

[16] = qHTS for H2AX Agonists against the NCATS CANVASS Library (AID 1347378); note: potency is the fitted concentration of half-maximal effect; for activation: 0% is about no effect
How it was run: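 TR-FRET readout (ex 320 nm, em 665/620 nm ratio) of phospho-H2AX (S139) in CHO-K1 lysates. Cells treated 3 hr at 37C with compound titration, 0.76% DMSO; lysis 30 min, antibody detection 24 hr at RT.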

[17] = qHTS assay for small molecule disruptors of mitochondrial membrane potential screened against the NCATS CANVASS Library (AID 1347389); note: nearly all actives have a fitted effect of over 60% in size; note: potency is the fitted concentration of half-maximal effect
How it was run: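 Red/green fluorescence ratio read-out: J-aggregates ex 540/em 590 nm, monomers ex 490/em 535 nm. HepG2, 1 hr compound treatment, then 30 min Mito-MPS dye at 37C. 11-pt qHTS concentration series.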

[18] = qHTS for inhibitors of Wild type Zika virus screened against the NCATS CANVASS Library (AID 1347396);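 note: ATP luminescence of surviving cells so rescue from viral cell killing; series mostly up to about 46 µM; % is set by controls: 0 for no effect and ±100 for the full control effect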
How it was run: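 Vero 766 (African green monkey) cells, 1000 per well, attached overnight, then compounds were added in an 11-point series before wild-type Zika virus infection. After 72 h at 37C, cell viability was read as CellTiter Glo luminescence.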

[19] = J3T Cancer Cell Toxicity qHTS against the NCATS CANVASS Library (AID 1347371); note: potency is the fitted concentration of half-maximal effect
How it was run: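 Dog glioma J3T, 500 cells/well; cpd 11-pt qHTS; 72 hr, 37C/5% CO2; CellTiterGlo ATP luminescence readout.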

[20] = target: Nuclear receptor subfamily 1 group I member 3 (Homo sapiens) (UniProt Q14994); test: qHTS for Constitutive Androstane Receptor (CAR) Antagonist screened against the NCATS CANVASS Library (AID 1347372);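 note: cells stimulated with 50 nM CITCO agonist so inhibition reflects antagonism; series mostly up to about 46 µM; % is set by controls: 0 for no effect and ±100 for the full control effect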
How it was run: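 Cells were seeded and left 4hr to attach, then received compound at 11 concentrations and 50 nM CITCO. Following 24hr incubation, fluorescence viability and luciferase luminescence were read sequentially.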

Sequence of Luciferin 4-monooxygenase (Photinus pyralis) (P08659 whole entry, looked up): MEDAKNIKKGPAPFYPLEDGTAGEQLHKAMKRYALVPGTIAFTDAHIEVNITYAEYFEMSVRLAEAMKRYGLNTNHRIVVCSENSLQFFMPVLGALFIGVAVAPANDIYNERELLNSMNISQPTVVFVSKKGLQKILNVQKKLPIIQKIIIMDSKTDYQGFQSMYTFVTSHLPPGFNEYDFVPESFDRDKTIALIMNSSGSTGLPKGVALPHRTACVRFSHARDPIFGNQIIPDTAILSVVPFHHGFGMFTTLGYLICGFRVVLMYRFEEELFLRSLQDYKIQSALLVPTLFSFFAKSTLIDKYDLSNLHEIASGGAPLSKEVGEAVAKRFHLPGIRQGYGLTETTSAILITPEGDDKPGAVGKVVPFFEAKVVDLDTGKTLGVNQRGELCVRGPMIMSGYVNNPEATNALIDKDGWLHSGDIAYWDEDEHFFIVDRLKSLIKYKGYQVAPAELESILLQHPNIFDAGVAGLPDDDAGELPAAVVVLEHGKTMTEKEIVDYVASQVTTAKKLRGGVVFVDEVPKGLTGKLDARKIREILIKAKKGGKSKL
Sequence of Nuclear receptor subfamily 1 group I member 3 (Homo sapiens) (Q14994 whole entry, looked up): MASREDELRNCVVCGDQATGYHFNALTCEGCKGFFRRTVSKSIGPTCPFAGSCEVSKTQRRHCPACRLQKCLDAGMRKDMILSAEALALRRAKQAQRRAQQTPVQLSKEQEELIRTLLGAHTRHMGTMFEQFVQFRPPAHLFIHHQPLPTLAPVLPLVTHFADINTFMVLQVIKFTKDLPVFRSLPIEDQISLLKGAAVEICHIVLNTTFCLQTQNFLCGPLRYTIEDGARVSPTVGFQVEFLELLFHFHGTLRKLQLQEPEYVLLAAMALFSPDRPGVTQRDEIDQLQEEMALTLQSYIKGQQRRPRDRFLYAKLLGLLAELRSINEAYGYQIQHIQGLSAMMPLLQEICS

CC[C@H](O)CCCCC[C@@H]1NC(=O)[C@H]2CCCCN2C(=O)[C@H]([C@H](C)CC)NC(=O)[C@H](Cc2cn(OC)c3ccccc23)NC1=O
inactive: Potency [1] | Potency [2] | Potency [3] | outcome [4] | Potency [5] | Potency [6] | Potency [7] | Potency [8] | outcome [9] | outcome [10] | Potency [11] | outcome [12]

CO[C@H]1/C=C/CCCCC(=O)O[C@@H](/C(C)=C/[C@H](C)C(=O)C[C@H](O)CC2CC(=O)NC(=O)C2)[C@@H](C)C1
inactive: Potency [13] | Potency [1] | Potency [14] | Potency [2] | Potency [3] | outcome [4] | Potency [5] | Potency [7] | Potency [8] | outcome [9] | outcome [10] | Potency [16] | Potency [11] | outcome [12] | Potency [17] | outcome [18]
active: Potency [15] 5.26 µM

COc1cc(C2OCC3C(c4ccc(O)c(OC)c4)OCC23)ccc1O (stereo not drawn)
inactive: outcome [13] inactive [at 7.64 µM] | caspase activation [1] 1.93% [at 9.19 µM] | caspase activation [14] 6.04% [at 9.19 µM] | activation [2] 6.68% [at 9.19 µM] | caspase activation [3] -1.71% [at 9.19 µM] | caspase activation [4] 3.13% [at 9.19 µM] | activity change, negative = inhibition [5] 1.7% [at 11.5 µM] | outcome [6] inactive [at 9.19 µM] | outcome [15] inactive [at 9.19 µM] | activity change, negative = cytotoxicity [7] -7.78% [at 9.17 µM] | activity change, negative = cytotoxicity [19] 0.397% [at 9.19 µM] | activity change, negative = inhibition [20] 9.55% [at 9.19 µM] | activation [8] 1.13% [at 9.19 µM] | activity change, negative = cytotoxic [9] -5.45% [at 9.19 µM] | outcome [10] inactive [at 9.19 µM] | activation [16] -3.74% [at 15.3 µM] | activity change, negative = inhibition [12] -8.43% [at 11.5 µM] | activity change, negative = depolarization [17] 2.39% [at 9.19 µM] | activity change, negative = antiviral [18] -5.5% [at 9.14 µM]

C/C=C/C(=O)C1(O)CC2CC(C(=O)O)CC(C)C2C1C1=C2C(=O)NC(=O)C2=C(CCCCC)C(C)O1 (stereo not drawn)
active: Potency [13] 7.49 µM | Potency [15] 11.8 µM | Potency [19] 20.9 µM | Potency [11] 19.3 µM
inactive: Potency [1] | Potency [14] | Potency [2] | Potency [3] | outcome [4] | Potency [5] | Potency [7] | Potency [20] | Potency [8] | outcome [9] | Potency [16] | outcome [12]

C/C=C(/C)c1c(Cl)c(OC)c(C)c2c1Oc1c(Cl)c(O)c(Cl)c(C)c1C(=O)O2
active: Potency [13] 13.3 µM | Potency [17] 2.63 µM
inactive: Potency [1] | Potency [14] | Potency [2] | Potency [3] | outcome [4] | Potency [5] | Potency [6] | Potency [15] | Potency [20] | Potency [8] | outcome [9] | Potency [16] | Potency [11] | outcome [12]

C[C@@H]1CC[C@]2(C(=O)O)CC[C@]3(C)C(=C2[C@H]1C)CC[C@@H]1[C@@]2(C)CC[C@H](O)C(C)(C)[C@@H]2CC[C@]13C
active: Potency [13] 23.7 µM | Potency [16] 34.4 µM
inactive: Potency [1] | Potency [14] | Potency [2] | Potency [3] | outcome [4] | Potency [5] | Potency [6] | Potency [15] | Potency [7] | Potency [19] | Potency [20] | Potency [8] | outcome [9] | outcome [10] | outcome [12] | Potency [17] | outcome [18]

C[C@@]1(CCC(=O)Nc2c(O)ccc(C(=O)O)c2O)C(=O)C=C[C@]23C[C@H]4C[C@H](O[C@@]4(C)C2)C31 (stereo partly drawn)
inactive: Potency [13] | Potency [1] | Potency [14] | Potency [2] | Potency [3] | outcome [4] | Potency [5] | Potency [6] | Potency [15] | Potency [7] | Potency [19] | Potency [20] | Potency [8] | outcome [9] | outcome [10] | Potency [16] | Potency [11] | outcome [12] | Potency [17] | outcome [18]

CCCc1c2c([nH]c(=O)c1C)C(=O)c1[nH]c(=O)c(C)c(CCC)c1C2=O
inactive: Potency [1] | Potency [14] | Potency [2] | Potency [3] | outcome [4] | Potency [5] | Potency [6] | Potency [7] | Potency [19] | Potency [8] | outcome [9] | outcome [10] | Potency [11] | outcome [12] | outcome [18]
active: Potency [13] 8.41 µM

COc1cc2ccc(=O)oc2c(O)c1O[C@@H]1O[C@H](CO)[C@@H](O)[C@H](O)[C@H]1O
inactive: Potency [13] | Potency [1] | Potency [14] | Potency [2] | Potency [3] | outcome [4] | Potency [5] | Potency [6] | Potency [7] | Potency [19] | Potency [20] | Potency [8] | outcome [9] | outcome [10] | Potency [16] | outcome [12] | Potency [17] | outcome [18]
active: Potency [15] 8.12 µM

COc1ccc(-c2oc3cc(OC)cc(OC)c3c(=O)c2O)cc1
active: Potency [15] 9.35 µM
inactive: Potency [1] | Potency [14] | Potency [2] | Potency [3] | outcome [4] | Potency [5] | Potency [6] | Potency [7] | Potency [19] | Potency [20] | Potency [8] | outcome [9] | outcome [10] | Potency [16] | Potency [11] | outcome [12] | Potency [17] | outcome [18]

COC(=O)[C@]1([C@H]2CCC(=O)O2)CC(=O)c2c(O)cc(C)cc2O1
inactive: Potency [13] | Potency [1] | Potency [14] | Potency [2] | Potency [3] | outcome [4] | Potency [5] | Potency [6] | Potency [15] | Potency [7] | Potency [19] | Potency [20] | Potency [8] | outcome [9] | outcome [10] | Potency [16] | Potency [11] | outcome [12] | Potency [17] | outcome [18]

CC(CCC[C@]1(C)C(=O)C=C[C@@]23C[C@]4(C)O[C@@H](C[C@@H]4[C@H]2O)C31)C(=O)O (stereo partly drawn)
inactive: Potency [13] | Potency [1] | Potency [14] | Potency [2] | Potency [3] | outcome [4] | Potency [5] | Potency [6] | Potency [15] | Potency [7] | Potency [19] | Potency [20] | Potency [8] | outcome [9] | outcome [10] | Potency [16] | Potency [11] | outcome [12] | Potency [17] | outcome [18]
